{"source": "PubChem BioAssay (NCI)", "note": "This is part of a sample that, as a whole, favours compounds with a hit. Of some 83,000 tested, about 20% had one in any assay.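 Treatment: one concentration, 48 hours, 96-well format. Scoring: percent growth, with anything below 10 considered active.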 Active and inactive are the calls of the source."}
{"tested_on": "MOLT-4 leukemia", "experiment": "NCI-60 one-dose screen, 48 h (100 = growth as untreated, 0 = no growth, -100 = all killed)", "conditions": "10 µM unless noted"}
{"smiles": "O=C(/C(Br)=C/c1ccccc1)c1ccccc1", "growth": "-25.2% (active)"}
{"smiles": "CC1Cc2cc(F)ccc2-n2cccc21", "note": "(stereo not given)", "growth": "113% (inactive)"}
{"smiles": "Oc1ccc(CN(Cc2ccc(C(F)(F)F)cc2)Cc2ccc(O)c3ncccc23)c2cccnc12", "growth": "10.4% (inactive)"}
{"smiles": "CNc1ccc(Nc2ccc(S(=O)(=O)O)cc2)c2c1C(=O)c1ccccc1C2=O", "growth": "106% (inactive)"}
{"smiles": "CC(=O)Nc1ccc(C(=O)/C=C/c2ccc(N(C)C)cc2)cc1", "growth": "99.2% (inactive)"}
{"smiles": "Cc1sc(NC(=O)c2ccc(C(C)(C)C)cc2)c(C(=O)O)c1C", "growth": "50.3% (inactive)"}
{"smiles": "O=C(CBr)OCc1ccc([N+](=O)[O-])o1", "growth": "95.6% (inactive)"}
{"smiles": "CCCCN(CCC)CCCCCCCCCCN1CCCc2ccccc21", "growth": "50.5% (inactive)"}
{"smiles": "C=C(C)[C@@H]1CC[C@]2(COC(=O)c3ccccc3C(=O)O)CC[C@]3(C)[C@H](CC[C@@H]4[C@@]5(C)CCCNC(C)(C)[C@@H]5CC[C@]43C)[C@@H]12", "growth": "-7.13% (active)"}
{"smiles": "COc1ccc(/C=C/C(=O)/C=C/c2cc3ccccc3[nH]c2=O)cc1", "growth": "19.4% (inactive)"}
{"smiles": "CCCCCC(=C/c1ccccc1)/C=N/N=C(N)N", "growth": "8.92% (active)"}
{"smiles": "CC([C@H]1CC=C2C3CCC4=C[C@@H](N(C)C)CC[C@]4(C)C3CC[C@@]21C)N(C)C", "note": "(stereo not given in full)", "growth": "73.5% (inactive)"}
{"smiles": "C=CN(C)S(C)(=O)=O", "growth": "30.1% (inactive)"}
{"tested_on": "SR leukemia", "experiment": "NCI-60 one-dose screen, 48 h (100 = growth as untreated, 0 = no growth, -100 = all killed)", "conditions": "10 µM unless noted"}
{"smiles": "CC(=O)OC1/C=C\\CC/C=C\\C1", "note": "(stereo not given)", "growth": "104% (inactive)"}
{"smiles": "CCCCCCCCC1OC1CCCCCCCC(=O)O", "note": "(stereo not given)", "growth": "101% (inactive)"}
{"smiles": "O=c1[nH]c(=S)[nH]c(O)c1/C=C1\\C=Nc2ccccc21", "growth": "5.51% (active)"}
{"smiles": "CCOC1=C(Cl)C(=O)C(OCC)=C(Cl)C1=O", "growth": "87.7% (inactive)"}
{"smiles": "Cc1ccc(C(=O)NN)cc1", "growth": "80.3% (inactive)"}
{"smiles": "O=C1C(=O)c2ccccc2C(O)=C1CCCc1ccc(Oc2ccccc2)cc1", "growth": "94.5% (inactive)"}
{"smiles": "CCN(CC)CCCC(C)Nc1c(C)cnc2cc(Cl)c(C)cc12", "note": "(stereo not given)", "growth": "16.5% (inactive)"}
{"smiles": "Oc1ccc([S+](c2ccc(O)cc2)c2ccc(O)cc2)cc1", "growth": "89.1% (inactive)"}
{"smiles": "CCCCCN1CCN(C(CC(=O)c2ccccc2)C(=O)c2ccccc2)CC1", "note": "(stereo not given)", "growth": "0.154% (active)"}
{"smiles": "S=C(N/N=C/c1cc(Cl)cc(Cl)c1)NC12CC3CC(CC(C3)C1)C2", "growth": "20% (inactive)"}
{"smiles": "CC(=O)c1ccc2c(c1)c1ccccc1n2C", "growth": "77.9% (inactive)"}
{"smiles": "CC1(C)NC(=S)NC1=O", "growth": "93.1% (inactive)"}
{"smiles": "O=C(NC1CCN(Cc2ccccc2)CC1)c1cc(-c2cccnc2)nc2ccc(Cl)cc12", "growth": "23% (inactive)"}
{"smiles": "O=C(O)CS(=O)c1ccc(Cl)cc1", "note": "(stereo not given)", "growth": "84.9% (inactive)"}
{"smiles": "Cc1ccc(S(=O)(=O)NC(CCC(=O)Nc2ccccc2)C(=O)Nc2ccccc2)cc1", "note": "(stereo not given)", "growth": "4.65% (active)"}
{"smiles": "COc1ccc(/C=C2\\CCCC3=C2N=C2SC=NN2C3c2ccc(OC)c(OC)c2)cc1OC", "note": "(stereo not given)", "growth": "34.3% (inactive)"}
{"smiles": "O=C1C(Br)=CC2C1C1C3CCC3C2(Br)C12OCCO2", "note": "(stereo not given)", "growth": "4.59% (active)"}
{"smiles": "Oc1ccc(Br)cc1/C=N/NC(=S)NC12CC3CC(CC(C3)C1)C2", "growth": "-7.5% (active)"}
{"smiles": "CCCCCCC(C)N(CC(C)(C)O)C(=O)c1ccc([N+](=O)[O-])cc1", "note": "(stereo not given)", "growth": "89.5% (inactive)"}
{"smiles": "CC[n+]1c(C)ccc2cc(C)ccc21", "growth": "94.4% (inactive)"}
{"smiles": "CCN(CC)CCCNc1c2ccc(Cl)cc2nc2ccc(OC)cc12", "growth": "-30.3% (active)"}
{"smiles": "O=C(NCCNCCO)c1cc([N+](=O)[O-])cc([N+](=O)[O-])c1O", "growth": "99.8% (inactive)"}
{"smiles": "O=C(/C=C\\c1ccc(NCc2ccc(C(=O)O)cc2)cc1)CCl", "growth": "-12.1% (active)"}
{"smiles": "O=C(/C(Br)=C/c1ccccc1)c1ccccc1", "growth": "-24.9% (active)"}
{"smiles": "CC1Cc2cc(F)ccc2-n2cccc21", "note": "(stereo not given)", "growth": "114% (inactive)"}
{"smiles": "Oc1ccc(CN(Cc2ccc(C(F)(F)F)cc2)Cc2ccc(O)c3ncccc23)c2cccnc12", "growth": "3.48% (active)"}
{"smiles": "CNc1ccc(Nc2ccc(S(=O)(=O)O)cc2)c2c1C(=O)c1ccccc1C2=O", "growth": "99.7% (inactive)"}
{"smiles": "CC(=O)Nc1ccc(C(=O)/C=C/c2ccc(N(C)C)cc2)cc1", "growth": "96.6% (inactive)"}
{"smiles": "Cc1sc(NC(=O)c2ccc(C(C)(C)C)cc2)c(C(=O)O)c1C", "growth": "62.8% (inactive)"}
{"smiles": "O=C(CBr)OCc1ccc([N+](=O)[O-])o1", "growth": "88.1% (inactive)"}
{"smiles": "CCCCN(CCC)CCCCCCCCCCN1CCCc2ccccc21", "growth": "10.5% (inactive)"}
{"smiles": "C=C(C)[C@@H]1CC[C@]2(COC(=O)c3ccccc3C(=O)O)CC[C@]3(C)[C@H](CC[C@@H]4[C@@]5(C)CCCNC(C)(C)[C@@H]5CC[C@]43C)[C@@H]12", "growth": "6.59% (active)"}
